Consider 9 compounds from PubChem BioAssay (NCATS).

SMILES strings stand for the structures. Results filed as inconclusive are left out. Active and inactive are the calls of the source. Unless noted, how the calls were made is not given here.

A short description of assay [1]: qHTS profiling of the MIPE4 collection as inhibitors of Plasmodium falciparum (3D7) proliferation (AID 743344).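 Further: scaled between DMSO vehicle wells and 0.29 µM artemisinin as full inhibition.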 To be noted: P. falciparum 3D7 in erythrocytes, SYBR Green DNA fluorescence, 72 h; at 28.5 µM unless noted. The method in brief: (§1)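 Erythrocytes infected with P. falciparum (0.3% parasitemia, 2.5% hematocrit) incubated with compounds 72 h at 37 C, 5% CO2. Lysis with saponin/Triton buffer containing SYBR Green I, overnight at room temperature in the dark; DNA fluorescence (485/535 nm) normalised to 0.29 uM artemisinin and DMSO.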

The nature of assay [2]: qHTS profiling of the MIPE4 collection as inhibitors of Plasmodium falciparum (DD2) proliferation (AID 743345). To be noted: P. falciparum Dd2 in erythrocytes, SYBR Green DNA, 72 h; at 28.5 µM unless noted. The method in brief: as §1
A short description of assay [3]: qHTS profiling of the MIPE4 collection as inhibitors of Plasmodium falciparum (DD2) proliferation (Rep 2) (AID 743346). To be noted: P. falciparum Dd2 in erythrocytes, SYBR Green DNA, 72 h; at 28.5 µM unless noted. The method in brief:
as §1

A short description of assay [4]: qHTS profiling of the MIPE4 collection as inhibitors of Plasmodium falciparum (HB3) proliferation (AID 743347).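 Further: plate controls were DMSO vehicle wells for no effect and artemisinin wells for full effect.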 The note with it: P. falciparum HB3 in erythrocytes, SYBR Green DNA, 72 h; at 28.5 µM unless noted. In outline:
as §1

Assay [5] in a line: High-throughput drug toxicity screening in the BPDCN cell line Gen2.2 (AID 1224824).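 Further: cells exposed to compounds for 48 h before reading.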 The note with it: Gen2.2 BPDCN cells; at 45.8 µM (top of the series) unless noted. In outline: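 Readout is ATP luminescence from Gen2.2 cells after two days of drug exposure in serum-containing medium at 37 °C. Values express percent activity, with vehicle defining full signal and 9.2 uM bortezomib defining zero.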

The nature of assay [6]: High-throughput drug toxicity screening in the BPDCN cell line Cal-1 (AID 1224825). The note with it: Cal-1 BPDCN cell viability, qHTS; at 45.8 µM (top of the series) unless noted. The method in brief:
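Cal-1 cells, 500 per well in phenol-red-free RPMI with 10% FBS, exposed to compounds for 48 hours at 37C, 5% CO2. Viability read by CellTiter-Glo luminescence; percent activity normalized to DMSO (100%) and 9.2 uM bortezomib final (0%).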

Assay [7] in a line: qHTS assay for measurement of the activity of small molecule inhibitors on Zika virus induced Caspase-3 activity in human iPSC derived neural progenitor cells (hNPCs) (AID 1224857; active means well fitted inhibition curve with a large enough effect; further: % of control where 0% means no effect; nearly all actives have a fitted effect of over 65% in size). The method in brief: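 In medium with heparin 2 ug/ml and cyclopamine 2 uM, hNPCs (350 cells/well) received compound for one hour and then Zika virus at 2 FFU/cell; caspase activity was measured by Caspase-Glo 3/7 luminescence 6 h post-infection.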

Assay [8] can be described thus: qHTS assay for measurement of the activity of small molecule inhibitors on Zika virus induced Caspase-3 activity in human astrocytoma cells (AID 1224859; active means well fitted inhibition curve with a large enough effect;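 further: plate controls were ZIKV-infected untreated cells for no effect and uninfected cells for full effect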). The method in brief:
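A cell-based luminescent caspase-3/7 assay used SNB-19 cells infected with ZIKV (2 FFU/cell) for 6 h following 1 h compound pretreatment.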

The nature of assay [9]: qHTS Screen of the MIPE 4.0 Collection Against Ewings Sarcoma (RDES) (AID 1259252; active means well fitted inhibition curve with a large enough effect; further: potency means the concentration at half of the fitted maximal effect; nearly all actives have a fitted effect of over 35% in size). The method in brief: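 Log-phase cells in RPMI with 5% FBS attached for 4 h, then received compounds as a titration for 48 h at 37C, 5% CO2. Viability was read by CellTiter-Glo luminescence and normalized to DMSO and no-cell wells.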

In the case of `CC(C)N(CCCNC(=O)Nc1ccc(C(C)(C)C)cc1)C[C@H]1O[C@@H](n2cc(Br)c3c(N)ncnc32)[C@H](O)[C@H]1O`, the parasite growth, % of DMSO control in [1] was determined as 5.02%. Further, in [2], the parasite growth remaining, % of DMSO control (lower = more inhibition) is 7.13%. Moreover, the parasite growth, % of control (lower = inhibition) in assay [3] came out at 9.5%. This compound also showed a growth, % of control in [4] of 7.54%. The cell viability, % of control (lower = more cytotoxic) in assay [5] stood at 116%. For the same compound, the viability (% of control) in assay [6] came out at 61.2%. Moreover, the Potency result in [7] and in assay [8] was “inactive” throughout. Moreover, in assay [9], the Potency is 23.5 µM (active).

Compound `O=S(=O)(O)c1ccc2cc(N=Nc3cc(S(=O)(=O)O)c4cccnc4c3O)ccc2c1` came in with a parasite growth, % of DMSO control in assay [1] of 84.5%. The parasite growth remaining, % of DMSO control (lower = more inhibition) in [2] was 87.9%. Also, the parasite growth, % of control (lower = inhibition) in assay [3] was 77.8%. The compound also came in with a growth, % of control in [4] of 47.7%. The cell viability, % of control (lower = more cytotoxic) in assay [5] is 63.9%. The compound further displayed a viability (% of control) in assay [6] of 89.1%. For the same compound, the Potency entry in assay [7] and in assay [8] was “inactive” throughout. The Potency in assay [9] is 18.7 µM (active).

Consider `CNC(=O)c1ccc2c(C(=Nc3cccc(CN(C)C)c3)c3ccccc3)c(O)[nH]c2c1`, for which, in assay [1], the parasite growth, % of DMSO control amounted to 19.9%. Also, the parasite growth remaining, % of DMSO control (lower = more inhibition) in [2] is 18.6%. Further, the parasite growth, % of control (lower = inhibition) in assay [3] is 15.2%. Moreover, the growth, % of control in [4] is 19%. In assay [5], the cell viability, % of control (lower = more cytotoxic) is 4.19%. Besides, the viability (% of control) in assay [6] was found to be 19.6%. Moreover, the Potency entry in assay [7] and in [8] was “inactive” throughout. The Potency in [9] is 16.6 µM (active).

For `CC1=C(CC(=O)O)c2cc(F)ccc2C1=Cc1ccc(S(C)=O)cc1` (stereo unspecified), in [1], the parasite growth, % of DMSO control was found to be 79.1%. For the same compound, the parasite growth remaining, % of DMSO control (lower = more inhibition) in assay [2] was 91.5%. The parasite growth, % of control (lower = inhibition) in assay [3] came to 64.2%. For the same compound, the growth, % of control in assay [4] was determined as 52.4%. For the same compound, the cell viability, % of control (lower = more cytotoxic) in [5] is 6.5%. Also, the viability (% of control) in [6] stood at 7.86%. The Potency entry in assay [7] and in assay [8] was “inactive” in each case. Also, the Potency in [9] is 1.18 µM (active).

Turning to `Cc1cc(CS(=O)(=O)c2ccccc2)cc(OCc2ccc(CN3CCC[C@H]3CO)cc2)c1`, the parasite growth, % of DMSO control in assay [1] worked out at 33.1%. In addition, the parasite growth remaining, % of DMSO control (lower = more inhibition) in assay [2] turned out to be 30.3%. For the same compound, the parasite growth, % of control (lower = inhibition) in assay [3] is 18.8%. The growth, % of control in assay [4] amounted to 66.2%. Besides, the cell viability, % of control (lower = more cytotoxic) in [5] stood at 318%. The same compound yielded a viability (% of control) in [6] of 76.3%. Moreover, the Potency entry in [7] and in [8] was “inactive” throughout. For the same compound, in [9], the Potency was 20.9 µM (active).

For the compound `C[C@@H]1[C@H](C)CC[C@]2(C(=O)O)CC[C@]3(C)C(=CC[C@@H]4[C@@]5(C)CC[C@H](O)C(C)(C)[C@H]5CC[C@]43C)[C@@H]12`, in assay [1], the parasite growth, % of DMSO control worked out at 4.81% [at 57.5 µM]. In assay [2], the parasite growth remaining, % of DMSO control (lower = more inhibition) is 55.6% [at 57.5 µM]. The parasite growth, % of control (lower = inhibition) in [3] came to 8% [at 57.5 µM]. In assay [4], the growth, % of control came to 3.02% [at 57.5 µM]. Besides, in assay [5], the cell viability, % of control (lower = more cytotoxic) came out at 41.3% [at 92.2 µM]. The viability (% of control) in assay [6] was found to be 29% [at 92.2 µM]. For the same compound, the Potency result in assay [7] and in assay [8] was “inactive” each time. Further, in assay [9], the Potency is 2.7 µM (active).

In the case of `OC[C@H]1O[C@@H](OCCc2ccc(O)cc2)[C@H](O)[C@@H](O)[C@H]1O`, the parasite growth, % of DMSO control in assay [1] was 97.9%. Besides, in [2], the parasite growth remaining, % of DMSO control (lower = more inhibition) is 103%. Besides, in [3], the parasite growth, % of control (lower = inhibition) was 131%. In addition, the growth, % of control in [4] stood at 104%. Moreover, the cell viability, % of control (lower = more cytotoxic) in assay [5] is 106%. The same compound registered a viability (% of control) in assay [6] of 96.6%. The Potency result in assay [7] and in assay [8] was “inactive” throughout. Further, the Potency in [9] was 23.5 µM (active).

Regarding `N#CC(c1ccc(Cl)cc1)c1c(Cl)cc(-n2ncc(=O)[nH]c2=O)cc1Cl` (stereo unspecified), in assay [1], the parasite growth, % of DMSO control was 19.5%. In addition, the parasite growth remaining, % of DMSO control (lower = more inhibition) in assay [2] was 10.7%. Besides, the parasite growth, % of control (lower = inhibition) in assay [3] amounted to 10.2%. Also, the growth, % of control in assay [4] worked out at 7.09%. In assay [5], the cell viability, % of control (lower = more cytotoxic) stood at 69.2%. Besides, the viability (% of control) in assay [6] came out at 12.7%. The Potency result in [7] and in assay [8] was “inactive” each time. The Potency in assay [9] was 26.4 µM (active).

In turn, `Cn1c(=O)c(-c2c(Cl)cccc2Cl)cc2cnc(Nc3cccc(C(=O)O)c3)nc21` gave a parasite growth, % of DMSO control in [1] of 12.8%. Besides, the parasite growth remaining, % of DMSO control (lower = more inhibition) in assay [2] is 13.6%. Besides, the parasite growth, % of control (lower = inhibition) in [3] was determined as 19.9%. In assay [4], this compound gave a growth, % of control of 15.5%. In addition, the cell viability, % of control (lower = more cytotoxic) in [5] was determined as 462%. The same compound had a viability (% of control) in assay [6] of 77.7%. In addition, the Potency entry in assay [7] and in assay [8] was “inactive” each time. Moreover, in assay [9], the Potency is 0.0662 µM (active).
